Source: PubChem BioAssay
HCMV inh = human cytomegalovirus inhibition; HFF cells, HCMV-luciferase reporter, 72 h; hits give low values; activity change, negative = inhibition, % at 57.5 µM; actives 4.5% (n = 410,000); in the data active = activity change below about -60%; inconclusive = no clear call, values can overlap the other calls; inactive = above about -39%
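Cell-based, HFFs, 1000 cells/well, 16 h 37C; cpds in DMSO + HCMV-luc, MOI 1 PFU/cell; 72 h 37C; OneGlo luminescence after 5 min RT; norm. to buffer vs Salinomycin 10uM.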
VACV mCherry inh = vaccinia inhibition (mCherry reporter) | Vaccinia virus mCherry reporter infection, fluorescence | Potency, µM (top dose mostly 36.5 µM), actives largely listed as inhibitors | actives 0.63% (n = 310,000) | AID 720579; calls by dose curve; tested in A549 cells; note: nearly all actives have a fitted effect of over 35% in size
FMDV antiviral = foot and mouth disease virus antiviral activity | FMDV antiviral cell-based qHTS | Potency, µM (doses to about 57.9 µM), usual class: inhibitors | actives 1.2% (n = 410,000) | AID 1159524; calls by dose curve; tested in HEK293T cells; note: read-out not given here; nearly all actives have a fitted effect of over 45% in size
Sm TGR inh = inhibitors of Schistosoma mansoni thioredoxin glutathione reductase | purified TGR, DTNB reduction, TNB absorbance 405 nm | Potency, µM (titrated, usually from 114 µM), most hits filed as inhibitors | actives 3% (n = 360,000); note: nearly all actives have a fitted effect of over 60% in size
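TGR 20 nM + NADPH 100 uM (dispensed conc.), cpd preinc 15 min RT; start with NADPH (500 uM addition) then DTNB (15 mM addition). Kinetic TNB absorbance, 405 nm filter. Four-parameter Hill fit across titration.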
Vaccinia Venus = inhibitors of vaccinia virus (Venus reporter). AID 720580. Vaccinia virus Venus reporter expression, fluorescence. actives 0.46% (n = 330,000). Potency, µM (doses to about 36.5 µM), most hits filed as inhibitors; calls by dose curve; tested in A549 cells; note: nearly all actives have a fitted effect of over 30% in size
HCV inhibitor = blocks hepatitis C virus | Huh7.5.1 HCVcc-Cre infection, luciferase reporter, 44 h | AID 651820 | actives 3.4% (n = 340,000) | Potency, µM (doses to about 41.8 µM), actives largely listed as inhibitors
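Cells (1,000/well) were plated 4 h before compound, then infected with HCVcc-Cre virus (~0.5 moi). After 44 h further culture, infection was read as luciferase luminescence following a 15 min substrate incubation at room temperature.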
Large screens that a line does not name were inactive. Most compounds without a hit are left out; they make up all but 9.3% or so of the library. Unless noted, calls come from the whole dose curve; as a rule, active = well fitted curve in the direction sought with a large enough effect; inconclusive = small, poorly fitted or top-dose-only effect, or another doubt; inactive = no such curve, though single readings can be large; an effect the other way counts as inactive or inconclusive.

COC(=O)C(CC(=O)c1ccccc1)CC(=O)c1ccccc1	none (no result: HCMV inh, VACV mCherry inh, Vaccinia Venus)
CCCCCCCCN1C(=O)[C@H](CC(=O)N2CCN(C(=O)c3ccco3)CC2)C[C@@]2(C(=O)OC)CCCCC=C12	none (no result: Sm TGR inh, HCV inhibitor)
Cc1ccc2nc(-c3ccc(Br)o3)oc(=O)c2c1	none (no result: VACV mCherry inh, Vaccinia Venus)
NCCCCc1ccc2ccc3cccc4ccc1c2c34	none
O=C1CN(C(=O)COc2ccc(Cl)cc2Cl)C(c2ccccc2)c2cc(F)ccc2N1 (centres undefined)	HCMV inh inconclusive, FMDV antiviral inconclusive (no result: HCV inhibitor)
C=CCN=C(CC)C1=C(O)CCCC1=O	HCMV inh -67
O=C(CN1CCN(c2ccc(O)cc2)CC1)Nc1ccccc1C(=O)NCCc1ccccc1	HCMV inh -61, Sm TGR inh 40µM, HCV inhibitor 13µM (no result: VACV mCherry inh, Vaccinia Venus)
CCN(CC(=O)Nc1ccccc1OC)C(=O)c1ccc(NS(=O)(=O)c2ccc(C(C)=O)cc2)cc1	FMDV antiviral 158µM
CC(=O)c1nn(-c2cccc(Br)c2)cc1C(=O)c1ccc(C)cc1	HCMV inh -69, HCV inhibitor inconclusive (no result: VACV mCherry inh, Vaccinia Venus)
C=C[C@]12CC[C@H](OC(C)=O)CC1=CCC1C2CC[C@@]2(C)C1CCC21OCCO1 (some centres undefined)	none (no result: Sm TGR inh)
CC(C)(C)C(=O)NCCc1nc2ccccc2n1CC(=O)c1ccccc1	none
O=C(c1ccc(CS(=O)c2ccccc2Cl)o1)N1CCN(c2cccc(C(F)(F)F)c2)CC1 (centres undefined)	HCMV inh -96, FMDV antiviral inconclusive, Vaccinia Venus inconclusive (no result: HCV inhibitor)
C[C@@H]1CCCCO[C@@H](CN(C)S(=O)(=O)c2ccccc2)[C@@H](C)CN([C@H](C)CO)C(=O)c2cc(NS(=O)(=O)c3ccc(F)cc3)ccc2O1	none (no result: Sm TGR inh, HCV inhibitor)
CC(C)(C)c1ccc(C(=O)Nn2c(CCC(=O)O)ccc2-c2cccs2)cc1	Sm TGR inh 50.1µM, HCV inhibitor inconclusive (no result: VACV mCherry inh, Vaccinia Venus)
C/C(CCC(C)C)=N\NC(=O)COc1ccccc1-c1ccccc1	HCMV inh -90.0
COc1ccc(C2CC(=O)c3c([nH]c(C(=O)OC4CCCC4)c3C)C2)cc1OC (centres undefined)	none (no result: HCV inhibitor)
O=[N+]([O-])c1ccc(Oc2ccc(S(=O)(=O)N3CCCCC3)cc2)cc1	HCMV inh -63, FMDV antiviral inconclusive, HCV inhibitor inconclusive
CNC(=O)/C(C#N)=c1\s/c(=C/C(=O)OC)c(=O)n1-c1ccccc1	none (no result: VACV mCherry inh, Vaccinia Venus)
CCS(=O)(=O)c1ncc(N(Cc2cccc(F)c2)Cc2ccco2)c(C(=O)Nc2ccccc2Cl)n1	none (no result: HCV inhibitor)
Cc1c(C(=O)C(=O)NCCC2=CCCCC2)c2ccccc2n1C	HCMV inh -62
Cc1ccccc1Oc1nc2ccccn2c(=O)c1/C=C(\C#N)C(=O)Nc1c(C)n(C)n(-c2ccccc2)c1=O	FMDV antiviral 22µM
c1ccc(C2=Nc3ccccc3OC2)cc1	Sm TGR inh 50µM
CC1(C)CC(=O)C2=C(C1)N(Cc1cccnc1)C(=O)C2(NC(=O)c1cccnc1)C(F)(F)F (centres undefined)	none
COc1ccc(N=Cc2ccc(CNS(=O)(=O)c3ccc(Cl)cc3)o2)cc1	none
O=c1cc(-c2ccccc2[N+](=O)[O-])oc2ccccc12	HCMV inh -66.0, Vaccinia Venus inconclusive (no result: Sm TGR inh)
CCOC(=O)CC(=O)CSc1nc2ccccc2c(=O)n1-c1ccc(C(=O)NCCOC)cc1	HCMV inh inconclusive
Cc1c(/C=N/Nc2ccc(F)cc2)c(O)n(C)c(=O)c1C#N	Sm TGR inh 25µM (no result: VACV mCherry inh, Vaccinia Venus)
C=CCNC(=S)NNC(=O)COc1ccc(Br)cc1	HCMV inh -61
COCC(=O)Nc1nc2ccccc2s1	none
Cc1c(C)c2ccc(OC(C)C(=O)NCCN3CCOCC3)c(C)c2oc1=O (centres undefined)	none (no result: VACV mCherry inh, Vaccinia Venus)
NC(=O)CC(NC(=O)c1ccccc1)c1ccc(NC2CCCCCCC2)c([N+](=O)[O-])c1 (centres undefined)	HCMV inh -99, FMDV antiviral inconclusive
Cc1cc(S(=O)(=O)N(Cc2ccc(C(C)(C)C)cc2)Cc2cccs2)ccc1-n1cnnn1	none
O=C(NCc1ccc(Cl)cc1)c1cc2ccccc2o1	none (no result: HCV inhibitor)
C#Cc1ccc(NC(=O)C2(C)CCN2C(=O)Cc2ccc(C(C)C)cc2)cc1 (centres undefined)	HCMV inh -82, FMDV antiviral inconclusive (no result: Sm TGR inh, HCV inhibitor)
COc1ccc(NC(=O)/C=C/c2cc(Br)ccc2OC)cc1	HCV inhibitor inconclusive (no result: VACV mCherry inh)
COC(=O)c1nc(NC(=O)c2ccccc2Br)n[nH]1	FMDV antiviral 20µM
Cc1cc2c(cc1C)NC(CC(=O)Nc1ccccc1)C(=O)N2 (centres undefined)	HCMV inh -99.9 (no result: HCV inhibitor)
